This note sets out measurements from PubChem BioAssay (EPA / NIEHS).

Several values for one entry are separate records, joined by “and”; a condition that tells them apart may be missing. Equal values may be shown once. Records with an inconclusive call do not appear. Activity calls are given as the source filed them. How the source made its calls: active means hit-call score of the fitted dose curve at least 0.9, where 1 is the maximum; inconclusive means response in the unintended direction; inactive means score below 0.9.

Sequence of Estrogen receptor beta (Homo sapiens) (Q92731 whole entry, looked up, the tested form may be a part): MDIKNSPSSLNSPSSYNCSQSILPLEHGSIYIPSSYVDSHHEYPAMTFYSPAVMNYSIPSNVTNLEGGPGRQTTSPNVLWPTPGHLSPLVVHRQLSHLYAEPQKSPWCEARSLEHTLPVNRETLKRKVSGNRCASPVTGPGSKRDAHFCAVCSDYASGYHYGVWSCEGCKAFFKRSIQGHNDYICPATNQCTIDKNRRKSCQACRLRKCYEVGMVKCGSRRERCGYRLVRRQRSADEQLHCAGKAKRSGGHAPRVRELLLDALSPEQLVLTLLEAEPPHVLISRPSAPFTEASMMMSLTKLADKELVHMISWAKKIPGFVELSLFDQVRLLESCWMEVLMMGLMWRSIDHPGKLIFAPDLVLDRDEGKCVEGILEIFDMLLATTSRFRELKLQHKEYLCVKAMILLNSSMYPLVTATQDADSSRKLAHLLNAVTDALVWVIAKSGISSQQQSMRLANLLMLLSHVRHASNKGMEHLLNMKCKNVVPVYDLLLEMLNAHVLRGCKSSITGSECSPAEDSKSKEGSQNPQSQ

In the first test the target is Androgen Receptor/SRC-1 Co-activator, AR (gene 367) (UniProt P10275). The test is described as follows: OT_AR_ARSRC1_0960: Odyssey Thera (OT) 16-hour HEK293T Protein-Complementation Assay for Androgen Receptor/SRC-1 Co-activator (AID 2283353).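 Further: actives raise the signal above DMSO so potency reflects increased AR and SRC-1 complex.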 The procedure, abridged: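 HEK293T cells stably expressing AR and SRC-1 fused to split Venus YFP fragments via (Gly4Ser)2 linkers were dosed for 16 h. Nuclear/cytoplasmic fluorescence ratio at 488 nm, ≥400 cells per image, fitted for gain of signal versus DMSO.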
Sequence of Androgen Receptor/SRC-1 Co-activator, AR (gene 367) (P10275 whole entry, looked up, the tested form may be a part): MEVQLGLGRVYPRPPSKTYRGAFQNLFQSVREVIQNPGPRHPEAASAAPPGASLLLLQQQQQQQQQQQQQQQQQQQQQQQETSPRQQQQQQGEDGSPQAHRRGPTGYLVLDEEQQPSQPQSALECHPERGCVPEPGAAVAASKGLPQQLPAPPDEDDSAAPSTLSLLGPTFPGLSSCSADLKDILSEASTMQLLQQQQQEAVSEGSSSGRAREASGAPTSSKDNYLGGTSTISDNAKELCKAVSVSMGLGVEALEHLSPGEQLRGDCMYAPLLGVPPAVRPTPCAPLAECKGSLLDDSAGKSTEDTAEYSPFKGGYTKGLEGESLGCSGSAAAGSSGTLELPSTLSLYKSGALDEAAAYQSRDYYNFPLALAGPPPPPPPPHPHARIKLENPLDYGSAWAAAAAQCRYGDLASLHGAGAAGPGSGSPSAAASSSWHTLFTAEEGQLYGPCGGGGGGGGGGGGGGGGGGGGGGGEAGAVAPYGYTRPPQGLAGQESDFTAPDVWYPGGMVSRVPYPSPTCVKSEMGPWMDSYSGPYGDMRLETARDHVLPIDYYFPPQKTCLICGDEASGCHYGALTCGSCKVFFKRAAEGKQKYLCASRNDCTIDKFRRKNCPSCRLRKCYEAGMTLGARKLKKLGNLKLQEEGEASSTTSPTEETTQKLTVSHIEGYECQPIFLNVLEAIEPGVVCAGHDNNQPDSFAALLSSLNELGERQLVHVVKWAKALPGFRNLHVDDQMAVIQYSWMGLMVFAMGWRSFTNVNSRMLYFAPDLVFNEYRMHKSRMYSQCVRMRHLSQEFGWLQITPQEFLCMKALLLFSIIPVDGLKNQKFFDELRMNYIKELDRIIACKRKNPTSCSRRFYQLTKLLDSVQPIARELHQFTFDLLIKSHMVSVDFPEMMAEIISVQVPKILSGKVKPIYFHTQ
Consider `COCCl`, for which the call was inactive. On the same count and under the same terms, to `Cc1cc(Cl)ccc1OCCCC(=O)O` belongs “inactive”.

With `O=C(N[C@H]1CN2CCC1CC2)c1ccc2c(c1)OCCO2`, the compound was called inactive.

A further test has as its target Estrogen receptor beta (Homo sapiens) (UniProt Q92731). The test is described as follows: OT_ER_ERbERb_0480: Odyssey Thera (OT) 8-hour HEK293T Protein-Complementation Assay for Estrogen Receptor-beta/-beta Homodimer (AID 2283357).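 Further: active means signal gain over DMSO baseline.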 The procedure, abridged: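 Cells (HEK293T, stable ER-beta LBD PCA pair) are treated 8 hours, fixed and Draq5-stained; signal is fluorescence intensity increase relative to vehicle, fitted in the gain direction.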
As to `CC1(C)[C@H](C(=O)O[C@H](C#N)c2cccc(Oc3ccccc3)c2)[C@@H]1/C=C(\Cl)C(F)(F)F`, the result was inactive. The same measure, in the same setting: to `O=[N+]([O-])c1ccccc1O` belongs “inactive”. For the compound `Oc1c(Cl)cc(Cl)cc1Cl`, the compound was classed as inactive. The same measure, in the same setting: the result for `Nc1ncn[nH]1` reads “inactive”; that for `COCCl`, “inactive”. Still for that read-out and setting: the result for `O=C(CBr)c1ccc(O)cc1` reads “inactive”; that for `COc1nn(C(=O)NS(=O)(=O)c2ccccc2OC(F)(F)F)c(=O)n1C`, “inactive”; that for `Clc1cccc(Cl)c1`, “inactive”. Usually AC50 stands for the concentration at which the activity in the assay is half-maximal. For `CC(C)(C)c1ccccc1O`, the AC50 is 50 µM (active). On to `Cc1cc(C)cc(C)c1`, for which the result was inactive. The same measure, in the same setting: to `CN(N=O)C(N)=O` belongs “inactive”; to `Cc1cc(Cl)ccc1OCCCC(=O)O`, “inactive”; to `COC(=O)Nc1cccc(OC(=O)Nc2cccc(C)c2)c1`, “inactive”. In the case of `Cc1cc(Cl)ccc1O`, the concentration at half-maximal activity (AC50) is 66.5 µM (active). For the compound `O=C(N[C@H]1CN2CCC1CC2)c1ccc2c(c1)OCCO2`, the compound was classed as inactive.

`CCC[CH2][Sn]([CH2]CCC)([CH2]CCC)[CH2]CCC`: the call was inactive.

On to `CCOP(=S)(OCC)O/N=C(\C#N)c1ccccc1`, for which the AC50 was 26.9 µM (active).

The target of a further test is human Peroxisome Proliferator-activated Receptor alpha (PPARa), PPARA (gene 5465) (UniProt Q07869). The test is described as follows: NVS_NR_hPPARa: NovaScreen (NVS) Nuclear Receptor Binding Assay for human Peroxisome Proliferator-activated Receptor alpha (PPARa) (AID 2283359).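 Further: activity means loss of TR-FRET signal versus DMSO baseline.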 The method in brief: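 Chemicals were first screened in duplicate at 25 uM, and active ones were retested across concentration series. Binding was monitored by TR-FRET one hour after dosing, with decreased signal against DMSO counted as activity.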
Sequence of human Peroxisome Proliferator-activated Receptor alpha (PPARa), PPARA (gene 5465) (Q07869 whole entry, looked up): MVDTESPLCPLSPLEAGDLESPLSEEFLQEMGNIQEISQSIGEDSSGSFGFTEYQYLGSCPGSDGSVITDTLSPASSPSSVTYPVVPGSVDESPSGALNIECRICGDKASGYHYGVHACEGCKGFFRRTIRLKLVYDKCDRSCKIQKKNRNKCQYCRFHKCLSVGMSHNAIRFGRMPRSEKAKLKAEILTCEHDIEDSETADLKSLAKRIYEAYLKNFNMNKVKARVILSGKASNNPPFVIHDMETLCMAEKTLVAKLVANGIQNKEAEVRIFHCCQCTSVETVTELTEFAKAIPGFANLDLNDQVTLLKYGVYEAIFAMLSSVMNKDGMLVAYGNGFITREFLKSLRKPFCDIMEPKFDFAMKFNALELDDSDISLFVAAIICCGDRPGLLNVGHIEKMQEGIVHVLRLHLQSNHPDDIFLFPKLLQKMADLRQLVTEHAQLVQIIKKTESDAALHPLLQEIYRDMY
For the compound `CCCCCCCCCCCCc1cccc(S(=O)(=O)O)c1`, the AC50 is 9.25 µM (active). Still for that read-out and setting: to `CCCCCCCCCCCCOS(=O)(=O)O` belongs 15.8 µM (active) and 8.71 µM (active). Take `N#CCCC(Br)(C#N)CBr` (stereo not drawn): the compound was called inactive.

Turning to `CC(C)(C)c1ccccc1O`, the outcome was inactive. Still for that read-out and setting: the result for `Cc1cc(Cl)ccc1O` reads “inactive”.

The target of a further test is PGR (gene 5241) (UniProt P06401). The test is described as follows: NVS_NR_hPR: NovaScreen (NVS) Nuclear Receptor Binding Assay for human Progestron Receptor (PR) (AID 2283360).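 Further: active means loss of bound radioligand signal versus DMSO baseline.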 The procedure, abridged: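 Competitive displacement of a labelled radioligand from T47D-derived receptor protein is measured in a cell-free format. Initial testing uses 25 uM in duplicate, with positive and negative controls on every plate.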
Sequence of PGR (gene 5241) (P06401 whole entry, looked up): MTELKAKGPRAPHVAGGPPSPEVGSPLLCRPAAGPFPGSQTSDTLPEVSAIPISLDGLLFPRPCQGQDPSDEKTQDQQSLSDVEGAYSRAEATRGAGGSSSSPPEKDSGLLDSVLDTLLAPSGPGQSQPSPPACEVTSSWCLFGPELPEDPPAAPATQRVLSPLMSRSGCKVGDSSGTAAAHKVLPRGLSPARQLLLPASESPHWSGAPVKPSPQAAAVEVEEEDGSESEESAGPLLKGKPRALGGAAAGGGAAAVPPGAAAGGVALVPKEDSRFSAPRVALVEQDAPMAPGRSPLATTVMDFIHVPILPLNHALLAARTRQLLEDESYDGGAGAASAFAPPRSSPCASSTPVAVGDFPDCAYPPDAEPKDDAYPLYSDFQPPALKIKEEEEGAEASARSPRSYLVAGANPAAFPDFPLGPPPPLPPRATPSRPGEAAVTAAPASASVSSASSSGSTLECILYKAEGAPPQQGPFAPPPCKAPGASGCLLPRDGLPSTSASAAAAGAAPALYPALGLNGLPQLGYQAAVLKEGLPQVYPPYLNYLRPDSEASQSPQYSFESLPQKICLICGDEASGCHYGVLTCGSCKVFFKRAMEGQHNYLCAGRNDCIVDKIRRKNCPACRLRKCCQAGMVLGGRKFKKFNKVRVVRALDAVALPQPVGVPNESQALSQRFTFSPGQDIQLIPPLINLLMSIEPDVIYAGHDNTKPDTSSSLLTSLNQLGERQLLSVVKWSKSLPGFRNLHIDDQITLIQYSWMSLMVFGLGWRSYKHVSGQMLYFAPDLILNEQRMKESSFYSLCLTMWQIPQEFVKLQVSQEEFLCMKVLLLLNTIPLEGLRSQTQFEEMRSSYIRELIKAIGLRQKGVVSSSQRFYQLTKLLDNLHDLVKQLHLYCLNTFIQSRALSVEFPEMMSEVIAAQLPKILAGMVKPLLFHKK
As for `CCCCCCCCCCCCc1cccc(S(=O)(=O)O)c1`, the concentration at half-maximal activity (AC50) is 15.9 µM (active). As for `C[C@]12CC[C@@H](O)C[C@@H]1CC[C@@H]1[C@@H]2CC[C@]2(C)C(=O)CC[C@@H]12`, the call was inactive. On to `O=C1C=CC(=O)c2ccccc21`, for which the AC50 is 38.6 µM (active).

Consider `Cc1ccccc1OP(=O)(Oc1ccccc1)Oc1ccccc1`, for which the compound was classed as inactive. Still for that read-out and setting: the result for `CCOC(=O)C(SP(=S)(OC)OC)c1ccccc1` (stereo not drawn) reads “inactive”; that for `Clc1cccc(Cl)c1Cl`, “inactive”; that for `Cc1ccccc1OP(=O)(Oc1ccccc1C)Oc1ccccc1C`, “inactive”. `O=C(N[C@H]1CN2CCC1CC2)c1ccc2c(c1)OCCO2`: the compound was called inactive.

The target of a further test is Glucocorticoid receptor (Homo sapiens) (UniProt P04150). The test is described as follows: NVS_NR_hGR: NovaScreen (NVS) Nuclear Receptor Binding Assay for human Glucocorticoid Receptor (GR) (AID 2283363).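 On AC50: activity is loss of specific radioligand binding signal relative to DMSO.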 The method in brief: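 Competitive displacement of a labelled ligand was measured on cell-free receptor preparations after 16 h exposure. Initial testing used 25 uM in duplicate with plate controls; confirmed actives went into concentration series.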
Sequence of Glucocorticoid receptor (Homo sapiens) (P04150 whole entry, looked up): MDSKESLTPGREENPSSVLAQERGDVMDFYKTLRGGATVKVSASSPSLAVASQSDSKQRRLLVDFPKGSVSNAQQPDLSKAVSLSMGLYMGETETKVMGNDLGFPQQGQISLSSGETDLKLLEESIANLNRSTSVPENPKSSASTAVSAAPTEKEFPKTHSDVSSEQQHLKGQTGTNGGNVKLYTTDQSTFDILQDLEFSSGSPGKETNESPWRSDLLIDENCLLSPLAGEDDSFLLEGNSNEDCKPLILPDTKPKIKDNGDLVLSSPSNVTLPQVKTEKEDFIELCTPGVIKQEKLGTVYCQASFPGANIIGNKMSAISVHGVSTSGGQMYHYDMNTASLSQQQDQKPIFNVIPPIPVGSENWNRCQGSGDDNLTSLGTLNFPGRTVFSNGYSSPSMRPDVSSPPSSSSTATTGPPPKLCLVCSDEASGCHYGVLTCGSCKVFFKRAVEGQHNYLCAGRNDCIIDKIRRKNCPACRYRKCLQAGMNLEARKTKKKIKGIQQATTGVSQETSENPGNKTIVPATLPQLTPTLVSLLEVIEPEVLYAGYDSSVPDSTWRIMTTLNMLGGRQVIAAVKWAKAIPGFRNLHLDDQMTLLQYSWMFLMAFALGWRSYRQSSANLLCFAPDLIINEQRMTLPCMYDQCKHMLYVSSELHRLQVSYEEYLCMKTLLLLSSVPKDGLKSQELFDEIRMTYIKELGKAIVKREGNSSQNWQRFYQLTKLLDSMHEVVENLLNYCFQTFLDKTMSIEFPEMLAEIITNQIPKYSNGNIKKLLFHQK
`CCCCCCCCCCCCc1cccc(S(=O)(=O)O)c1`: the half-maximal activity concentration (AC50) is 4.55 µM (active).

For `CCCCCCCCCCCCOS(=O)(=O)O`, the AC50 is 11.6 µM (active) and 12.7 µM (active). Same read-out and setting: the result for `O=C1C=CC(=O)c2ccccc21` reads 4.63 µM (active).

Regarding `Cc1cccc(OP(=O)(Oc2cccc(C)c2)Oc2cccc(C)c2)c1`, the compound was called inactive.

Consider `CC(C=O)Cc1ccc2c(c1)OCO2` (stereo not drawn), for which the result was inactive.
